# Hits are enriched below; roughly 11% of the tested compounds scored in any of these assays.
# Pf growth 48h – Primary qHTS for delayed death inhibitors of the malarial parasite plastid, 48 hour incubation; AID 504832, 2011; 5.9% of 310,000 active; Potency, µM (doses to about 28.7 µM), for inactives: top-dose activity change, negative = inhibition, hits mostly inhibitors; P. falciparum luciferase growth in erythrocytes, 48 h
#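 Luminescence readout; reporter = integrated firefly luciferase in P. falciparum. RBC culture at 2% hematocrit, 0.1% parasitemia final, 37 C/5% CO2; decreased signal taken as growth inhibition.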
# HCV inhibitor – qHTS Assay for Inhibitors of Hepatitis C Virus (HCV); 3.4% of 340,000 active; Huh7.5.1 HCVcc-Cre infection, luciferase reporter, 44 h; AID 651820, 2012; Potency, µM (doses to about 41.8 µM), for inactives: top-dose activity change, negative = inhibition, actives largely listed as inhibitors
#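 Antiviral activity was scored by luciferase reporter output from cells infected with HCVcc-Cre (~0.5 moi) in presence of compound, 44 h infection period, cells seeded 1,000/well 4 h prior.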
# AmpC inh detg – qHTS Inhibitors of AmpC Beta-Lactamase (assay with detergent) | P00811 | 0.041% of 370,000 active | AmpC hydrolysis of nitrocefin, absorbance 480 nm, 0.01% Triton | Potency, µM (highest dose often 114 µM), inactives show top-dose activity change, negative = inhibition, actives largely listed as inhibitors | AID 485294, 2010;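 also: 0% = no-compound wells and -100% = no-enzyme wells; nearly all actives have a fitted effect of over 25% in size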
# Target sequence (P00811 whole entry, looked up): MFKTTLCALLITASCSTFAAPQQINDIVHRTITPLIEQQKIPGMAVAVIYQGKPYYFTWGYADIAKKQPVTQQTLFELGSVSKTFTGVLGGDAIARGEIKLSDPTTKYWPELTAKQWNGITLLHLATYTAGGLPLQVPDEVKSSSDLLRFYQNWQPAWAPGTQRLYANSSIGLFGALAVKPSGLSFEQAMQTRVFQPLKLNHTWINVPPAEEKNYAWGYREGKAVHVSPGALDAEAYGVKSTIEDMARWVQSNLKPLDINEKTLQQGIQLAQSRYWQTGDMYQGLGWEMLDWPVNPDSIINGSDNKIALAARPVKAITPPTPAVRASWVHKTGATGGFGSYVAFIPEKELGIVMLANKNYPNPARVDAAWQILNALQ
#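 20 mM phosphate pH 7.0 + 0.01% (detergent screen) or 0.0001% Triton X-100; 5.3 nM AmpC reagent; cpd preinc 15 min RT; nitrocefin (800 uM stock) to start; A480 q20 s × 4 min; Activity was normalised to no-enzyme and no-compound control wells.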
# AMA1-RON2 inh – qHTS for Inhibitors of AMA1-RON; Towards Development of Antimalarial Drug Lead: Primary Screen | AlphaScreen AMA1-biotinylated RON2 peptide binding | Plasmodium falciparum AMA1 (3D7) - RON2 peptide interaction | Potency, µM (top dose mostly 58.2 µM), without a hit: at the top dose activity change, negative = inhibition, hits mostly inhibitors | 0.2% of 360,000 active;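 also: 0% = vehicle wells and -100% = peptide control; nearly all actives have a fitted effect of over 45% in size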
#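 AMA1 (3D7) with his tag at 25 nM final met compounds first, then biotinylated RON2 peptide at 25 nM; detection used donor plus acceptor beads, 10 µg/mL apiece, read by AlphaScreen after 30 min at room temperature.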
# AmpC inh no detg – qHTS Inhibitors of AmpC Beta-Lactamase (assay without detergent); P00811; AmpC nitrocefin hydrolysis, absorbance 480 nm, 0.0001% Triton; Potency, µM (series often up to 57.1 µM), inactives show at the highest dose activity change, negative = inhibition, usual class: inhibitors; 0.52% of 330,000 active; AID 485341, 2010;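 also: plate controls were no compound for no effect and no enzyme for full effect; nearly all actives have a fitted effect of over 20% in size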
#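 AmpC (5.3 nM in the dispensed reagent) in 20 mM phosphate pH 7.0 with 0.01% (detergent screen) or 0.0001% Triton X-100 was preincubated with compounds for 15 min at room temperature. Nitrocefin was then added from an 800 uM solution, and hydrolysis was followed at 480 nm.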
# Pf growth 96h – Primary qHTS for delayed death inhibitors of the malarial parasite plastid, 96 hour incubation. P. falciparum luciferase reporter growth, 96 h. Potency, µM (series often up to 28.7 µM), for the others: at the highest dose activity change, negative = inhibition, actives largely listed as inhibitors. 6.9% of 320,000 active
#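 Two-generation exposure (96 h) targets delayed-death phenotype. Reporter parasites carrying integrated firefly luciferase, in red cells at 2% hematocrit and 0.05% parasitemia final, kept at 37 C, 5% CO2; luminescence loss indicates inhibition.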
# * hit, by the source's call; ? = inconclusive; nt = no result given; [ ] = dose if it differs, or a comment. Calls follow the shape of the dose curve; as a rule, active = well fitted curve in the direction sought with a large enough effect; inconclusive = small, poorly fitted or top-dose-only effect, or another doubt; inactive = no such curve, though single readings can be large; an effect the other way counts as inactive or inconclusive. Unless noted, % is scaled to controls: 0 for no effect and ±100 for the full control effect; potency is read from the fitted curve at half-maximal effect.
SMILES,Pf growth 48h,HCV inhibitor,AmpC inh detg,AMA1-RON2 inh,AmpC inh no detg,Pf growth 96h
O=C(NC(NC(=S)N1CCOCC1)C(Cl)(Cl)Cl)c1ccc(Cl)cc1 (stereo unspecified),?,?,?,-4.0%,-33.5%,-4.8%
COc1ccc(C(=O)/C=C/c2cn(CC(O)CN3CCOCC3)c3ccccc23)cc1 (stereo unspecified),?,?,0.8%,2.4%[11.6 µM],294.5%,5.22µM*
COc1ccc(Cl)cc1NC(=O)Cn1c(=O)n(CCC(=O)NCc2ccc3c(c2)OCO3)c(=O)c2ccccc21,nt,nt,16.1%,nt,nt,nt
C#CCN1c2ccccc2Sc2cccnc21,0.329µM*,?,7.0%,-18.1%,-11.7%,0.117µM*
COc1cc(Cl)ccc1NC(=S)N(CCCN1CCOCC1)Cc1cn(C)c2ccccc12,?,?,?,?,183.8%,-11.9%
O=C(c1ccccc1)C(CCC(CN1CCOCC1)C(=O)c1ccccc1)CN1CCOCC1 (stereo unspecified),-20.9%,5.62µM*,-11.9%,-6.4%,75.7%,?
C#CC[N+](CC)(CC)CC#Cc1cccc(Cl)c1,10.4µM*,-20.2%,-14.7%,-5.2%,-4.6%,?
O=Cc1cn(CC(O)CN2CCCCC2)c2ccccc12 (stereo unspecified),26.7%,-2.7%,3.2%,5.0%,-14.8%,?
CCOc1ccc(S(=O)(=O)N(C)CCO)cc1-c1nc2c(C(C)(C)C)nn(C)c2c(=O)[nH]1,11.7µM*,?,-13.4%,-3.1%,131.4%,-7.6%
O=C(Nc1ccccc1Cl)NC1CCCCCCC1,31.6%,-7.7%,2.7%,0.8%,35.5µM*,?
CCOC(=O)c1c(SCC(=O)Nc2nc3ccccc3s2)nc(=O)[nH]c1C,nt,nt,-0.8%,nt,nt,nt
Brc1ccccc1OCCOc1cccc2cccnc12,82.3%,-20.5%,?,6.6%,11.4%[2.29 µM],-15.7%
COc1ccc(C(=O)C2CCN(C(=O)c3ccc(OC)cc3)CC2)cc1,?,7.94µM*,-11.5%,3.1%,23.8%,?
Cc1cccc2c(=O)cc(CSCC(=O)Nc3ccc(Cl)cc3)[nH]c12,nt,nt,14.0%,nt,nt,nt
Cc1nc(C)c(-c2ccc(SCC(=O)Nc3ccc(Cl)c(Cl)c3)nn2)s1,nt,nt,7.6%,nt,nt,nt
C=CCc1ccccc1OCC(O)CN1CCN(CCN2C(=O)c3cccc4cccc(c34)C2=O)CC1 (stereo unspecified),?,14.1µM*,-8.9%,?,185.0%,3.7%
CC(C)CC(=O)NC(=S)Nc1ccc(N2CCN(C(=O)c3cccs3)CC2)cc1,10.4µM*,?,2.8%,5.4%,-15.8%,?
Cn1nc(C(F)(F)F)c(C(=O)Nc2ccc(F)cc2F)c1Oc1cccc(Cl)c1,-41.5%,?,-14.7%,17.8%,-4.6%,?
O=C(NCc1ccc(Cl)cc1)c1cnc2sc(N3CCOCC3)nn2c1=O,nt,nt,1.9%,nt,nt,nt
C/C(=N/N=C1/NC(=O)CC(C(=O)Nc2ccccc2)S1)c1cccs1 (stereo unspecified),10.4µM*,4.7%,2.3%,10.9%,-2.9%,9.28µM*
Oc1ccc(Br)cc1CNc1cccc2cccnc12,?,14.3%,?,48.7%,38.8%,9.28µM*
CCOc1cc(/C=C(\C#N)C(=O)Nc2ccc(C)cc2)ccc1OCc1cc(=O)n2nc(CC)sc2n1,nt,nt,-0.9%,nt,nt,nt
CC(C)CCSc1nc(N)c(C#N)cc1C#N,11.7µM*,?,?,23.9%,-7.9%,-10.1%
COc1ccc(C(c2nnnn2Cc2ccc(F)cc2)N2CCN(c3ccc(OC)cc3)CC2)cc1 (stereo unspecified),10.4µM*,-22.3%,-10.5%,?,27.1%,50.1%
Cc1onc(-c2ccc(Cl)cc2)c1-c1ccnn1S(=O)(=O)c1cccc(C(F)(F)F)c1,1.65µM*,?,-6.1%,-19.3%,-26.2%,3.29µM*
SMILES,Pf growth 48h,HCV inhibitor,AmpC inh detg,AMA1-RON2 inh,AmpC inh no detg,Pf growth 96h
COc1ccc(CCNC(=O)CNC(=O)Cn2cnc3sc(C)c(C)c3c2=O)cc1OC,0.8%,-0.6%,2.8%,-7.7%,56.7%,?
Cc1ccc(/C=c2\sc3nc(-c4ccccc4Br)nn3c2=O)o1,4.3%,1.6%,?,12.9%,-41.3%,11.7µM*
CC(=O)NC(Cc1ccc(N(CCCl)CCCl)cc1)C(=O)O (stereo unspecified),-29.8%,1.1%,?,?,-38.6%,?
CCN1CCN(c2ncc(C(=O)Nc3ccccc3C(=O)OC)c3ccccc23)CC1,?,7.94µM*,-11.8%,-9.5%,193.6%,?
CC(C)Oc1cc(-n2c(=S)[nH]c3ccccc3c2=O)c(Cl)cc1Cl,5.86µM*,?,2.3%,17.3%,-56.0%,4.65µM*
CCn1c(SCC(=O)NC2CCCC2)nnc1-c1ccncc1,5.6%,5.5%,0.0%,-1.7%,-10.8%,1.2%
COc1cc(CC(=O)O)c([N+](=O)[O-])cc1OC,1.8%,-5.0%,3.5%,-0.4%,-7.0%,26.0%
Cc1cc(=O)n(Cc2c(F)cccc2Cl)c2c1c(C)nn2-c1cccc(F)c1,nt,nt,18.6%,nt,nt,nt
CC1=C(C(=O)Nc2ccc(C)cc2C)C(c2ccc(O)cc2)n2nc(SCC(=O)c3ccc(C)cc3)nc2N1 (stereo unspecified),nt,nt,-5.0%,nt,nt,nt
CN(C[C@H](c1ccccc1)N(C[C@H](Cc1ccccc1)N(CCc1ccccc1)N=O)N=O)N=O,?,-23.5%[8.37 µM],-0.7%,-2.4%,-22.8%,11.7µM*
CCC(CC)C(=O)Nc1cccc(-c2nc3cccnc3s2)c1C,nt,nt,2.9%,nt,nt,nt
Cc1onc(-c2ccccc2)c1NC(=O)Nc1ccc(OC(F)F)cc1,6.57µM*,-12.5%,-0.5%,-7.3%,121.5%,4.65µM*
O=C(/C=C/c1ccccc1)N1CCN(Cc2cc(=O)n3nc(-c4ccccc4Cl)sc3n2)CC1,nt,nt,0.4%,nt,nt,nt
O=C(CSc1nc2ccccc2n1CC(=O)Nc1ccc(F)cc1F)Nc1ccc(F)cc1,nt,nt,0.8%,nt,nt,nt
O=C(c1ccc(F)cc1)n1nc(-c2cccnc2)nc1NCc1ccc(F)cc1,nt,nt,12.3%,nt,nt,nt
COc1ccc(C(=O)c2c(C)n(CCN3CCOCC3)c3ccccc23)cc1,-14.7%,nt,nt,nt,nt,12µM*
COCCn1c(SCC(=O)N2CCCC2)nnc1-c1ccco1,24.2%,5.1%,-14.2%,1.7%,-18.5%,35.0%
O=C(Nc1nnc(C2=COCCO2)o1)c1cccc([N+](=O)[O-])c1,19.7%,17.8%,-2.7%,68.4%,-8.6%,11.1%
